# Results published in PubChem BioAssay (NCATS).
# Results filed as inconclusive are left out. Calls of active or inactive are those of the source. Calls come from the whole dose curve; as a rule, active = well fitted cell-killing curve with a large enough effect; inconclusive = small, poorly fitted or top-dose-only effect; inactive = flat fitted curve, though single readings scatter.
# Assay: Cell Viability - Renal Proximal Tubule (AID 545);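 note: 0% = DMSO only and -100% = 100 µM tamoxifen; nearly all actives have a fitted effect of over 40% in size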
# Details: renal proximal tubule cells viability; series mostly up to 91.7 µM; activity change, negative = cytotoxicity: at the top concentration
# Text: NIH Chemical Genomics Center [NCGC]
# NIH Molecular Libraries Screening Centers Network [MLSCN]
# National Institutes of Environmental Health Sciences [NIEHS]
# National Toxicology Program [NTP]
# We have developed a 1536-well cell-based assay for quantitative high throughput screening (qHTS) against a number of cell lines to determine in vitro cytotoxicity of small molecules. This particular assay uses the renal proximal tubule cells which are derived from normal kidney cells freshly isolated from rat.
# NCGC Assay Protocol Summary:
# The CellTiter-Glo luminescent cell viability assay (Promega) is a homogeneous method to measure the number of viable cells in culture. The end point readout of this assay is based on quantitation of intracellular ATP, an indicator of metabolic activity, using the luciferase reaction. Luciferase catalyzes the oxidation of beetle Luciferin to oxyluciferin and light in the presence of ATP. The luminescent signal is proportional to amount of ATP present.
# Using the CellTiter-Glo luminescent cell viability assay, the amount of cellular ATP was measured in the renal proximal tubule cells with complete culture medium following compound treatment for 40 hours. The assay was performed in opaque white Kalypsys 1536-well plates. In the screen, tamoxifen and doxorubicin were used as positive controls. Library compounds were measured for their ability to cause acute toxicity in the cell line, as reflected by a decrease in intracellular ATP levels, in a concentration-dependent manner. […] AC50 values were determined from concentration-response data modeled with the standard Hill equation.
# qHTS protocol for CellTiter Glo renal proximal tubule cell assay
# [Step] [Parameter] [Value] [Description]
# 1. Reagent; 5 uL; 1000 renal proximal tubule cells/well
# 2. Time; 5 hr; 37 °C incubation
# 4. Controls; 23 nL; Tamoxifen 0.34 uM to 100 uM & Doxorubicin 0.02 nM to 100 uM
# 5. Time; 40 hr; 37 °C incubation
# 6. Reagent; 5 uL; CellTiter Glo reagent
# 7. Time; 20 min; Room Temperature
# 8. Detection; Luminescence; Viewlux plate reader
# Keywords: cell viability, cytotoxicity, renal proximal tubule cells, luminescence, NTPHTS, NTPHTS_NCGC, NIEHS, EPA, DSSTox, MLSMR, MLSCN, NIH Roadmap, qHTS, NCGC
row,Structure (SMILES),"activity change, negative = cytotoxicity"
1,O=C(O)CBr,-2.87% [at 91.7 µM] (inactive)
2,CCOP(=S)(OCC)SCCSCC,-0.0701% (inactive)
3,N#CC(Br)Br,-15% (inactive)
4,FC(Cl)(Cl)Cl,-2.41% (inactive)
5,O=C(O)C(Cl)Br (stereo not given),-4.98% (inactive)
6,Clc1ccccc1,-9.29% (inactive)
7,CC(C)(COCC1CO1)COCC1CO1 (stereo not given),-8.41% (inactive)
8,O=[N+]([O-])c1ccc(O)c([N+](=O)[O-])c1,-24.9% [at 91.7 µM] (inactive)
9,O=[N+]([O-])c1cccc(CCl)c1,-3.51% (inactive)
10,C=COC(C)=O,3.85% (inactive)
11,CN(C)N=O,-3.45% (inactive)
12,Nc1ccc(Cl)c(Cl)c1,-10.3% (inactive)
13,C=C(Cl)CSC(=S)N(CC)CC,0.0427% (inactive)
14,CCCCC(CC)COC(=O)c1ccc(C(=O)OCC(CC)CCCC)c(C(=O)OCC(CC)CCCC)c1 (stereo not given),-8.66% (inactive)
15,Nc1cccc(Cl)c1,-4.6% [at 91.7 µM] (inactive)
16,CC(C)(C)OOC(=O)c1ccccc1,-11.5% (inactive)
17,CN(C)C(=O)Nc1ccc(Cl)cc1,-9.61% [at 91.7 µM] (inactive)
18,Brc1cccc(-c2ccccc2)c1,-5.14% (inactive)
19,Cc1ccc([N+](=O)[O-])cc1,-12.4% (inactive)
20,Nc1c(Br)cc([N+](=O)[O-])cc1[N+](=O)[O-],-26.4% (inactive)

row,Structure (SMILES),"activity change, negative = cytotoxicity"
1,C=C(Cl)CCl,2.94% (inactive)
2,O=C(O)CCl,-15.2% (inactive)
3,N#C/C(N)=C(/N)C#N,-9.04% (inactive)
4,Cc1ccc2c(c1N)C(=O)c1ccccc1C2=O,-19.9% (inactive)
5,Clc1cccc(Cl)c1,-6.93% (inactive)
6,C=CC=O,-3.12% (inactive)
7,Oc1cccc(Cl)c1Cl,-1.52% (inactive)
8,Nc1c(Cl)cc([N+](=O)[O-])cc1Cl,-21.3% (inactive)
9,CC(=O)NNc1ccccc1,2.47% (inactive)
10,Cc1cc(C)cc(OP(=O)(Oc2cc(C)cc(C)c2)Oc2cc(C)cc(C)c2)c1,-13% [at 91.7 µM] (inactive)
11,S=C1NCCN1,-6.08% (inactive)
12,C/C=C/C=O,-12.2% (inactive)
13,Oc1c(Cl)cccc1Cl,-5.11% (inactive)
14,C=CCCl,-5.66% (inactive)
15,CCN(CC)CCO,8.44% (inactive)
16,CN(C)C(=O)Cl,-13.9% (inactive)
17,c1ccc(N=NNc2ccccc2)cc1,-14% [at 91.7 µM] (inactive)
18,CCCC[N+](=O)[O-],0.404% (inactive)
19,O=C(O)C(Br)CBr (stereo not given),-25.3% (inactive)
20,Nc1ccc(Cc2ccc(N)cc2)cc1,-11.1% (inactive)
